In PubChem BioAssay (NCI):
This is part of a sample that, as a whole, favours compounds with a hit. Of some 79,000 tested, about 15% had one in any assay. Activity calls are given as the source filed them. Rule as the data show it: active = growth inhibition above about 70%; inactive = the rest.

Legend:
[1] = NCI Yeast Anticancer Drug Screen. Data for the rad52 strain (AID 147);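 also: 0% = growth of vehicle-treated control cultures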; settings: S. cerevisiae rad52 mutant growth inhibition, active compounds read high
How it was run: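 Vehicle-treated cultures served as the reference for growth inhibition of compound-exposed yeast bearing a DNA repair mutation.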

[2] = NCI Yeast Anticancer Drug Screen. Data for the wt1 strain (AID 149);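 also: 0% = growth of vehicle-treated wt1 cultures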; settings: S. cerevisiae wt1 strain (SPY 50644) growth inhibition, active compounds read high
How it was run: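 wt1 strain grown with compound or vehicle; inhibition taken from the growth difference.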

[3] = NCI Yeast Anticancer Drug Screen. Data for the rad50EPP+ strain (AID 151);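 also: 0% = growth of vehicle-treated control cultures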; settings: S. cerevisiae rad50 mutant strain, active compounds read high
How it was run: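 In this screen, rad50EPP+ yeast were exposed to compounds. Growth inhibition was scored against vehicle-treated controls.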

[4] = NCI Yeast Anticancer Drug Screen. Data for the mgt1 strain (AID 153); settings: S. cerevisiae mgt1 mutant growth inhibition, active compounds read high
How it was run: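 mgt1 strain exposed; growth vs vehicle control recorded as inhibition.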

[5] = NCI Yeast Anticancer Drug Screen. Data for the rad50 strain (AID 155);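 also: 0% = growth of vehicle-only cultures of the same strain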; settings: S. cerevisiae rad50 strain growth inhibition, active compounds read high
How it was run: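 DNA repair mutant yeast, compound exposure, growth read-out; inhibition is taken relative to vehicle.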

[6] = NCI Yeast Anticancer Drug Screen. Data for the mec2-1 strain (AID 157); settings: S. cerevisiae mec2-1 strain, active compounds read high
How it was run: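 Vehicle-treated cultures served as reference for growth inhibition of compound-exposed mec2-1 yeast.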

[7] = NCI Yeast Anticancer Drug Screen. Data for the rad14 strain (AID 159);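 also: 0% = growth of vehicle-treated control cultures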; settings: S. cerevisiae rad14 strain growth inhibition, active compounds read high
How it was run: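 DNA repair-defective yeast, compound-exposed; % growth inhibition derived by comparison with vehicle-treated controls.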

[8] = NCI Yeast Anticancer Drug Screen. Data for the sgs1 mgt1 strain (AID 161);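 also: 0% = growth of cultures given vehicle only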; settings: S. cerevisiae sgs1 mgt1 strain, active compounds read high
How it was run: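 Mutant yeast exposed to compound; growth scored against vehicle-only wells.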

[9] = NCI Yeast Anticancer Drug Screen. Data for the CLN2oe strain (AID 163);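 also: 0% = growth of vehicle-only control cultures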; settings: S. cerevisiae CLN2oe strain, active compounds read high
How it was run: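 Inhibition relative to vehicle-treated yeast is reported. Cells: strain with genetic alteration in cell-cycle control, grown with compound.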

[10] = NCI Yeast Anticancer Drug Screen. Data for the cln2 rad14 strain (AID 165);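 also: 0% = growth equal to vehicle treated cultures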; settings: S. cerevisiae cln2 rad14 strain, active compounds read high
How it was run: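 Each compound was tested on cln2 rad14 yeast. Inhibition of growth was calculated against vehicle-exposed controls.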

[11] = NCI Yeast Anticancer Drug Screen. Data for the bub3 strain (AID 167); settings: S. cerevisiae bub3 mutant strain, active compounds read high
How it was run: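 In this screen, a yeast mutant lacking normal mitotic checkpoint function is challenged with compound. Relative growth versus vehicle gives the inhibition value.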

[12] = NCI Yeast Anticancer Drug Screen. Data for the wt2 strain (AID 169);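 also: 0% = growth of vehicle-treated yeast cultures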; settings: S. cerevisiae wt2 strain growth inhibition, active compounds read high
How it was run: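 Inhibition of yeast growth was determined after compound treatment, normalised to controls receiving only vehicle.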

[13] = NCI Yeast Anticancer Drug Screen. Data for the mlh1 strain (AID 171);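 also: 0% = growth of vehicle-treated control cultures of the same strain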; settings: S. cerevisiae mlh1 strain growth inhibition, active compounds read high
How it was run: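 Vehicle-normalised growth inhibition of a repair- or checkpoint-altered yeast strain following compound treatment.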

[14] = NCI Yeast Anticancer Drug Screen. Data for the sgs1 strain (AID 173);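 also: 0% = growth of vehicle-only control cultures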; settings: S. cerevisiae sgs1 mutant, active compounds read high
How it was run: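 Screen format: yeast with repair or checkpoint alterations, compound exposure, growth read relative to vehicle.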

[15] = NCI Yeast Anticancer Drug Screen. Data for the mlh1 rad18 strain (AID 175); settings: S. cerevisiae mlh1 rad18 strain growth inhibition, active compounds read high
How it was run: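 Vehicle-treated cultures served as the reference for growth inhibition in a yeast strain carrying DNA damage repair alterations exposed to each compound.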

[16] = NCI Yeast Anticancer Drug Screen. Data for the rad18 strain (AID 177); settings: S. cerevisiae rad18 mutant growth inhibition, active compounds read high
How it was run: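 Test articles were incubated with altered yeast defective in DNA damage repair. Results are given as inhibition of growth versus vehicle.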

[17] = at 5.0 µM (retest, dose inferred, filed as 0.5)
[18] = at 50.0 µM (retest, dose inferred, filed as 5.0)

Measured: growth inhibition

CC1=C[C@H]2O[C@@H]3C[C@H]4OC(=O)/C=C\C=C\C(C(C)O)OCC(O)C(C)CC(=O)OC[C@@]2(C[C@@H]1O)[C@]4(C)[C@@]31CO1 (stereo partly drawn)
inactive: [1]; at 1.2 µM -21% | [1]; at 3.7 µM 2% | [2]; at 1.2 µM -13% | [2]; at 3.7 µM 24% | [3]; at 1.2 µM -29% | [3]; at 3.7 µM -43% | [3]; at 11.0 µM -31% | [3]; at 33.0 µM -46% | [3]; at 100.0 µM -55% | [4]; at 1.2 µM -54% | [4]; at 3.7 µM -7% | [5]; at 1.2 µM -23% | [5]; at 3.7 µM 17% | [5]; [17] 41% | [6]; at 1.2 µM -60% | [6]; at 3.7 µM -3% | [6]; [17] 40% | [7]; at 1.2 µM -14% | [7]; at 3.7 µM 25% | [8]; [17] 7% | [8]; [18] 12% | [9]; at 1.2 µM 13% | [9]; at 3.7 µM 24% | [9]; at 100.0 µM 18% | [10]; [17] 18% | [10]; [18] -18% | [11]; at 1.2 µM -46% | [11]; at 3.7 µM 4% | [11]; [17] 4% | [11]; [18] -8% | [12]; at 1.2 µM -12% | [12]; at 3.7 µM 8% | [13]; at 1.2 µM -73% | [13]; at 3.7 µM 3% | [14]; at 1.2 µM -42% | [14]; at 3.7 µM -17% | [15]; [17] 68% | [16]; at 1.2 µM -64% | [16]; at 3.7 µM -15%
active: [1]; at 11.0 µM 91% | [1]; at 33.0 µM 97% | [1]; at 100.0 µM 97% | [2]; at 11.0 µM 93% | [2]; at 33.0 µM 98% | [2]; at 100.0 µM 98% | [4]; at 11.0 µM 92% | [4]; at 33.0 µM 97% | [4]; at 100.0 µM 97% | [5]; at 11.0 µM 92% | [5]; at 33.0 µM 97% | [5]; [18] 98% | [5]; at 50.0 µM 91.1% | [5]; at 100.0 µM 97% | [6]; at 11.0 µM 88% | [6]; at 33.0 µM 97% | [6]; [18] 98% | [6]; at 50.0 µM 92.2% | [6]; at 100.0 µM 97% | [7]; at 11.0 µM 93% | [7]; at 33.0 µM 97% | [7]; at 100.0 µM 97% | [8]; at 50.0 µM 92.2% | [9]; at 11.0 µM 91% | [9]; at 33.0 µM 97% | [10]; at 50.0 µM 91.4% | [11]; at 11.0 µM 89% | [11]; at 33.0 µM 97% | [11]; at 50.0 µM 90.8% | [11]; at 100.0 µM 97% | [12]; at 11.0 µM 78% | [12]; at 33.0 µM 98% | [12]; at 100.0 µM 98% | [13]; at 11.0 µM 89% | [13]; at 33.0 µM 97% | [13]; at 100.0 µM 97% | [14]; at 11.0 µM 82% | [14]; at 33.0 µM 94% | [14]; at 100.0 µM 96% | [15]; [18] 98% | [15]; at 50.0 µM 89.7% | [16]; at 11.0 µM 91% | [16]; at 33.0 µM 96% | [16]; at 100.0 µM 96%
